Laboratory results taken from PubChem BioAssay (NCATS).
Results filed as inconclusive are left out. A call without a number means that no potency is given here. Calls of active or inactive are those of the source. Calls follow the shape of the dose curve; as a rule, active = well fitted inhibition curve with a large enough effect; inconclusive = small, poorly fitted or top-dose-only effect; inactive = flat fitted curve, though single readings scatter.

Tests used:
Experiment in all cases: qHTS profiling for inhibitors of Plasmodium falciparum proliferation (AID 504749); also: nearly all actives have a fitted effect of over 60% in size
Settings in all cases: P. falciparum in erythrocytes, SYBR Green DNA, 72 h; series mostly up to 28.7 µM
[1] = system: 3D7
Summary of the method: (§1)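 Fluorescence of SYBR Green-bound parasite DNA, read at 485/535 nm, served as the growth measure. Infected erythrocytes were cultured with compound 72 h; artemisinin (0.29 uM) and DMSO wells defined the normalization range.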

[2] = system: 7G8
Summary of the method: as §1

[3] = system: ATS95
Summary of the method: as §1

[4] = system: C2A
Summary of the method: as §1

[5] = system: CP191
Summary of the method: as §1

[6] = system: CP247
Summary of the method: as §1

[7] = system: CP250
Summary of the method: as §1

[8] = system: CP256
Summary of the method: as §1

[9] = system: CP260
Summary of the method: as §1

[10] = system: CP266
Summary of the method: as §1

[11] = system: CP297
Summary of the method: as §1

[12] = system: CP335
Summary of the method: as §1

[13] = system: DIV17
Summary of the method: as §1

[14] = system: P93_24
Summary of the method: as §1

[15] = system: P94_40
Summary of the method: as §1

[16] = system: PAD
Summary of the method: as §1

[17] = system: PC26
Summary of the method: as §1

[18] = system: TAB113
Summary of the method: as §1

[19] = system: TAB165
Summary of the method: as §1

[20] = system: GB4
Summary of the method: as §1
Potency is read from the fitted curve at half-maximal effect.

Row | SMILES | Potency [1] | Potency [2] | Potency [3] | Potency [4] | Potency [5] | Potency [6] | Potency [7] | Potency [8] | Potency [9] | Potency [10] | Potency [11] | Potency [12] | Potency [13] | Potency [14] | Potency [15] | Potency [16] | Potency [17] | Potency [18] | Potency [19] | Potency [20]
1 | CCC(C)C(N)C(=O)O (stereo not drawn) | inactive | inactive | inactive | inactive | inactive | inactive | inactive | inactive | inactive | inactive | inactive | inactive | inactive | inactive | inactive | inactive | inactive | inactive | inactive | 
2 | OCC(O)C(O)C(O)C(O)CO (stereo not drawn) | inactive | inactive | inactive | inactive | inactive | inactive | inactive | inactive | inactive | inactive | inactive | inactive | inactive | inactive | inactive | inactive | inactive | inactive | inactive | inactive
3 | CCC1OC(=O)C[C@@H](O)[C@H](C)[C@@H](OC2OC(C)CC(N(C)C)C2O)[C@@H](CC=O)C[C@@H](C)C(=O)/C=C/[C@]2(C)OC2C1C (stereo partly drawn) |  | 4.47 µM (active) |  |  |  |  |  | 2.24 µM (active) |  |  | 2.13 µM (active) | 1.2 µM (active) |  | 1.12 µM (active) |  |  |  |  |  | 
4 | O=C(O)c1ccccc1-c1c2ccc(=O)cc-2oc2cc(O)ccc12 |  |  |  |  |  |  |  |  |  | inactive |  |  |  |  |  |  |  |  |  | 
5 | NC(C(=O)O)C(O)c1ccc(O)c(O)c1 (stereo not drawn) | 8.91 µM (active) |  |  |  |  |  |  |  |  |  | 16.9 µM (active) |  |  |  |  |  |  |  |  | 
6 | Cc1cnc(NC(=O)C2C(=O)c3ccccc3S(=O)(=O)N2C)s1 (stereo not drawn) | inactive |  | inactive | inactive | inactive | inactive | inactive | inactive | inactive |  | inactive | inactive | inactive | inactive | inactive | inactive | inactive | inactive |  | inactive
7 | CC1=C(/C=C/C(C)=C\C=C\C(C)=C\C=C\C=C(C)\C=C\C=C(C)\C=C\C2=C(C)C[C@@H](O)CC2(C)C)C(C)(C)C[C@H](O)C1 |  | 1.26 µM (active) |  |  | inactive |  |  | inactive | 10 µM (active) |  |  | 15.1 µM (active) | 13.5 µM (active) | 12.6 µM (active) |  | 14.1 µM (active) |  | inactive | 11.2 µM (active) | 13.5 µM (active)
8 | CCCCC(=O)OC1CCC2C3CCc4cc(O)ccc4C3CC[C@]12C (stereo partly drawn) | inactive |  |  | inactive |  |  | inactive |  | inactive | inactive |  |  |  |  |  |  | inactive |  |  | inactive
9 | C=C1CCC(O)C/C1=C/C=C1\CCC[C@]2(C)[C@@H]([C@H](C)/C=C/[C@H](C)C(C)C)CC[C@@H]12 (stereo partly drawn) | inactive | 10 µM (active) |  |  |  |  |  |  | inactive | inactive | inactive | inactive | inactive |  |  |  | inactive |  |  | 
10 | C[C@@H]1CC2[C@@H]3C[C@H](F)C4=CC(=O)C(Cl)=C[C@]4(C)[C@@]3(F)[C@H](O)C[C@]2(C)[C@@]1(O)C(=O)CO (stereo partly drawn) | inactive | 8.91 µM (active) |  |  |  |  | inactive | inactive |  | inactive | inactive | inactive |  |  |  |  |  |  |  | 
11 | Cc1cncc(C(=O)O)[n+]1[O-] | inactive | inactive | inactive |  |  |  |  |  | inactive |  | inactive | inactive | inactive |  | inactive | inactive | inactive | inactive |  | inactive
12 | O=C(NC(CO)C(O)c1ccc([N+](=O)[O-])cc1)C(Cl)Cl (stereo not drawn) |  |  | inactive |  |  |  |  | 11.2 µM (active) |  |  |  | 4.78 µM (active) | inactive |  |  | inactive | inactive |  |  | 
13 | O=C1Oc2ccccc2C(=O)C1C(CC(O)c1ccc(-c2ccc(Br)cc2)cc1)c1ccccc1 (stereo not drawn) | inactive | 12.6 µM (active) | inactive |  | inactive |  |  |  | inactive | inactive | inactive |  |  |  | inactive |  | inactive | inactive | inactive | inactive
14 | C[C@H](CN1c2ccccc2Sc2cccnc21)N(C)C |  |  | 11.2 µM (active) |  |  | 3.98 µM (active) |  |  | 8.91 µM (active) |  | 15.1 µM (active) | 6.01 µM (active) | 4.78 µM (active) | 8.91 µM (active) |  |  |  | 12.6 µM (active) | 11.2 µM (active) | 6.75 µM (active)
15 | Cc1cc(O)c2c(c1)OC1(C)CCC3C(C)(C)CCCC34COC2C14 (stereo not drawn) |  | 8.91 µM (active) |  | inactive |  |  |  | inactive | inactive |  |  |  | 15.1 µM (active) |  |  |  |  | 8.91 µM (active) |  | 15.1 µM (active)
16 | CCOc1ccccc1O[C@@H](c1ccccc1)[C@@H]1CNCCO1 |  | 5.01 µM (active) |  |  |  |  | inactive |  |  | inactive |  |  | 1.9 µM (active) | 10 µM (active) |  |  |  |  | 10 µM (active) | 
17 | CN(C)CC[C@@](O)(c1ccccc1)c1ccccc1Cl |  | 3.55 µM (active) | 11.2 µM (active) |  |  |  |  | 5.62 µM (active) | 10 µM (active) |  | 5.36 µM (active) | 7.57 µM (active) | 6.75 µM (active) | 5.62 µM (active) | 6.31 µM (active) | 11.2 µM (active) | 7.57 µM (active) | 11.2 µM (active) | 6.31 µM (active) | 7.57 µM (active)
18 | CC(C)CCCC(C)C1CC(=O)C2=C3CCC4CC(O)CCC4(C)C3CCC21C (stereo not drawn) |  |  | inactive | inactive | inactive | inactive | inactive | inactive |  | inactive | inactive |  | inactive | inactive | inactive | inactive | inactive |  | inactive | inactive
19 | CCC1OC(=O)C[C@H](O)C(C)[C@@H](O[C@@H]2OC(C)C(O)C(N(C)C)C2O)C(CCN2CC(C)CC(C)C2)CC(C)C(=O)/C=C/C(C)=C\[C@@H]1COC1OC(C)C(O)C(OC)C1OC (stereo partly drawn) | inactive |  |  | 10 µM (active) | 6.31 µM (active) |  |  | 8.91 µM (active) | 11.2 µM (active) |  |  | 9.53 µM (active) |  |  |  |  |  |  |  | 7.57 µM (active)
20 | O=C(O)C[CH2][Ge](=[O])[O][Ge](=[O])[CH2]CC(=O)O |  | inactive | inactive | inactive | inactive | inactive | inactive | inactive | inactive | inactive | inactive | inactive | inactive | inactive | inactive | inactive | inactive | inactive | inactive | inactive
21 | CNC1CCc2cc(OC)c(OC)c(OC)c2-c2ccc(OC)c(=O)cc21 (stereo not drawn) |  |  | inactive | inactive | inactive |  | inactive | inactive | inactive | inactive | inactive | inactive |  |  | inactive | inactive | inactive | inactive | inactive | inactive
22 | C=CCN1CC(C(=O)N(CCCN(C)C)C(=O)NCC)CC2c3cccc4[nH]cc(c34)CC21 (stereo not drawn) |  | 10 µM (active) |  |  |  |  | inactive |  |  | inactive | inactive |  | 13.5 µM (active) |  |  |  | inactive |  |  | 15.1 µM (active)
23 | C=C1CC[C@H](O)C/C1=C/C=C1\CCC[C@]2(C)[C@@H]([C@H](C)CC[C@@H](O)C(C)(C)O)CC[C@@H]12 |  | 8.91 µM (active) |  |  |  |  |  |  |  | inactive |  |  | 13.5 µM (active) |  |  |  | 15.1 µM (active) |  | 14.1 µM (active) | 
24 | C=C1CC[C@H](O)C/C1=C/C=C1\CCC[C@]2(C)[C@@H]([C@H](C)CCCC(C)(C)O)CC[C@@H]12 |  | 10 µM (active) |  |  |  | 8.91 µM (active) |  |  |  | inactive | 13.5 µM (active) |  | 15.1 µM (active) |  |  |  |  |  | 12.6 µM (active) | 
25 | CC[C@H]1OC(=O)[C@H](C)C(=O)[C@H](C)[C@@H](OC2O[C@H](C)C[C@H](N(C)C)[C@@H]2O)[C@@](C)(OC)C[C@@H](C)C(=O)[C@@H](C)C2N(CCCCn3cnc(-c4cccnc4)c3)C(=O)O[C@@]21C (stereo partly drawn) |  | 7.94 µM (active) |  | inactive |  | inactive | inactive | inactive |  | inactive |  |  | 13.5 µM (active) |  |  | 11.2 µM (active) | inactive |  |  | 
26 | C[C@]12CCC(=O)C=C1[C@@H]1C[C@H]1[C@H]1[C@@H]3[C@@H]4C[C@H]4[C@@]4(CCC(=O)O4)[C@@]3(C)CC[C@@H]12 |  |  | inactive | inactive | inactive | inactive | inactive | inactive | inactive | inactive | inactive | inactive | inactive | inactive | inactive |  | inactive | inactive | inactive | inactive
27 | C/C(=C(/CCOC(=O)C(C)C)SS/C(CCOC(=O)C(C)C)=C(\C)N(C=O)Cc1cnc(C)nc1N)N(C=O)Cc1cnc(C)nc1N | inactive | inactive | inactive | inactive |  | inactive | inactive | inactive | inactive | inactive | inactive | inactive | inactive | inactive | inactive | inactive | inactive | inactive | inactive | 
28 | COC(=O)C1[C@@H](OC)C(OC(=O)COc2ccc(OC)cc2)C[C@@H]2CN3CCc4c([nH]c5cc(OC)ccc45)[C@H]3C[C@H]12 (stereo partly drawn) | 10 µM (active) | 7.94 µM (active) |  |  |  |  |  |  |  | inactive | inactive | 12 µM (active) | 6.75 µM (active) | 10 µM (active) |  | 11.2 µM (active) |  |  | 12.6 µM (active) | 
29 | C=C1N[C@]2(C(=O)COC(C)=O)[C@@H](C[C@H]3[C@@H]4CCC5=CC(=O)C=C[C@]5(C)[C@H]4[C@@H](O)C[C@@]32C)O1 |  |  |  |  |  | inactive |  | inactive |  | inactive | inactive |  | inactive |  |  | inactive |  |  |  | inactive
